# Test results from PubChem BioAssay (EPA / NIEHS).
# Inconclusive results are not listed. Where a structure was tested more than once in an assay, its records may differ in their call. The source made the active and inactive calls. Rule for the calls, unless noted: active = hit-call score of the fitted dose curve at least 0.9, where 1 is the maximum; inactive = score below 0.9.
# Assays:
# [1] = BSK_3C_VCAM1: BioMAP Diversity Plus: 3C Assay for Vascular cell adhesion molecule 1 (VCAM1) Biomarker Activity (AID 2282999); conditions: BioMAP 3C HUVEC, VCAM1 ELISA, cytokine-stimulated; actives raise or lower the signal
# In short: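 Vascular primary endothelium (human umbilical vein) was exposed to chemicals and assayed 24 h later. VCAM-1 levels came from ELISA, with DMSO serving as baseline for bidirectional fitting.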
# [2] = BSK_4H_Eotaxin3: BioMAP Diversity Plus: 4H Assay for Eotaxin 3 Biomarker Activity (AID 2283000); conditions: primary human endothelial cells (HUVEC); actives raise or lower the signal;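 for outcome: CCL26 protein level quantified by ELISA in parallel with SRB cytotoxicity check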
# In short: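 Endothelial primary cells (human umbilical vein) exposed to compound for 24 h. ELISA detection of Eotaxin-3.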
# [3] = target: human Peroxisome Proliferator-activated Receptor alpha (PPARa), PPARA (gene 5465) (UniProt Q07869); experiment: ATG_PPARa_TRANS: Attagene TRANS-FACTORIAL HepG2 Assay for human Peroxisome Proliferator-activated Receptor alpha (PPARa) (AID 2283001; active = hit-call score of the fitted dose curve at least 0.9, where 1 is the maximum)
# Chain of human Peroxisome Proliferator-activated Receptor alpha (PPARa), PPARA (gene 5465) (Q07869 whole entry, looked up): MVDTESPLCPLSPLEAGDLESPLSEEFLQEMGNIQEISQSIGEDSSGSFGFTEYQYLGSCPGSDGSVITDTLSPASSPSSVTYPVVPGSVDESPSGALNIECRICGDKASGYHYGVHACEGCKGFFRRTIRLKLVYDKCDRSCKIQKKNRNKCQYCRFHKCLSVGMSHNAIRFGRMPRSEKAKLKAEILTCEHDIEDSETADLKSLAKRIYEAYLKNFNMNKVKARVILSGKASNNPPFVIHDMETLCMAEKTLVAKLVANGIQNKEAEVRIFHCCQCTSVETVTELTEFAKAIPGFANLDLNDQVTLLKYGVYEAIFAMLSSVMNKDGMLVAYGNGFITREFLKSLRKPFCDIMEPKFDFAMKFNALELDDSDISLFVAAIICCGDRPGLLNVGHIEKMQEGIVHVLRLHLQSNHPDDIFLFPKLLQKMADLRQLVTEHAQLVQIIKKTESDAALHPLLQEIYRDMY
# In short: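 Cells (HepG2) are transfected with multiple reporter transcription units, exposed to chemical for 24 h, then total RNA is reverse-transcribed and amplified. Labelled products are quantified by capillary electrophoresis; induction is referenced to DMSO.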
# [4] = read-out: Intercellular Adhesion Molecule 1 (ICAM1), ICAM1 (gene 3383); experiment: BSK_3C_ICAM1: BioMAP Diversity Plus: 3C Assay for Intercellular Adhesion Molecule 1 (ICAM1) Biomarker Activity (AID 2283003); conditions: primary human endothelial cells (HUVEC); actives raise or lower the signal
# In short: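 ELISA readout of ICAM1 in human umbilical vein endothelial cells in the 3C system, taken 24 h post-dose. Gain or loss of signal versus DMSO was fitted in both directions, with SRB total-protein staining run in parallel.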
# [5] = BSK_3C_Proliferation: Cell Proliferation Assessment in the BioMAP Diversity Plus: 3C Assay (AID 2283006); conditions: primary human endothelial cells (HUVEC);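 for AC50: potency may reflect either rise or fall in cell number versus DMSO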
# In short: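 Proliferation as total protein: sulforhodamine B (0.1%) stain of TCA-fixed subconfluent human umbilical vein endothelial cells, absorbance 560 nm, 48 h after dosing. Activity fitted in both directions against DMSO baseline.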
# [6] = target: Peroxisome proliferator-activated receptor gamma (Homo sapiens) (UniProt P37231); experiment: ATG_PPARg_TRANS: Attagene TRANS-FACTORIAL HepG2 Assay for human Peroxisome Proliferator-activated Receptor-gamma (PPARg) (AID 2283007; active = hit-call score of the fitted dose curve at least 0.9, where 1 is the maximum)
# Chain of Peroxisome proliferator-activated receptor gamma (Homo sapiens) (P37231 whole entry, looked up, the tested form may be a part): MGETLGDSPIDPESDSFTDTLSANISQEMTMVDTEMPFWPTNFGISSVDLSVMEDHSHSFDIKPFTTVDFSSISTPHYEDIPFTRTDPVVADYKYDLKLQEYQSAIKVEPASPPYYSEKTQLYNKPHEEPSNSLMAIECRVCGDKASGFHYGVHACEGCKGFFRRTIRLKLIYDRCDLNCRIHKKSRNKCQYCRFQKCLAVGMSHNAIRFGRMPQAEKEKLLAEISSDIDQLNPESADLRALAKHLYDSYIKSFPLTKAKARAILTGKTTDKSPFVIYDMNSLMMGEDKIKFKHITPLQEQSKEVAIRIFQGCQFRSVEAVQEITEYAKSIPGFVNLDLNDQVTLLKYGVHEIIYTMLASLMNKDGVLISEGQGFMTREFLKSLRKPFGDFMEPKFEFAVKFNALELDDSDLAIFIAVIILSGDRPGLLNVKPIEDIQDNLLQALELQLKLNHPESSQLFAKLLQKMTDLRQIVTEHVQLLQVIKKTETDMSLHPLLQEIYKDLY
# In short: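 Gain-of-signal endpoint relative to DMSO, derived from reporter mRNA levels quantified by RT-PCR and capillary electrophoresis. Cells were HepG2 transiently expressing a chimeric NR-Gal4 construct with GAL4-UAS reporters, exposed to chemicals for 24 h.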
# [7] = target: Nuclear receptor subfamily 1 group I member 2 (Homo sapiens) (UniProt O75469); experiment: ATG_PXR_TRANS: Attagene TRANS-FACTORIAL HepG2 Assay for human Pregnane X Receptor (PXR) (AID 2283008; active = hit-call score of the fitted dose curve at least 0.9, where 1 is the maximum)
# Chain of Nuclear receptor subfamily 1 group I member 2 (Homo sapiens) (O75469 whole entry, looked up, the tested form may be a part): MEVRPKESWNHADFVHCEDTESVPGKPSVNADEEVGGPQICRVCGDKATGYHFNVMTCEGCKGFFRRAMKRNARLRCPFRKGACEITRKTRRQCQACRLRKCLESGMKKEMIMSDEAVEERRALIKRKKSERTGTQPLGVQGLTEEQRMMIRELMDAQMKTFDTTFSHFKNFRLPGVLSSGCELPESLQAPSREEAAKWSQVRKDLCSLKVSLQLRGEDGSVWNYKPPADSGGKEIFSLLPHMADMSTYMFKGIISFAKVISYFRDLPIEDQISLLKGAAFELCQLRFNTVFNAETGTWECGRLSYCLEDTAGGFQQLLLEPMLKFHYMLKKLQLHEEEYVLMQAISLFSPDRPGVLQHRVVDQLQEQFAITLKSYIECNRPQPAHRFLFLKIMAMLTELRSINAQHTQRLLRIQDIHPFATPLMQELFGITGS
# In short: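 HepG2 transfected (FuGene 6) with GAL4-UAS reporter units + PXR-Gal4 chimera; dosed 24 h. Total RNA → oligo(dT) RT → PCR → 6-FAM primer extension → HpaI cut → CE. Gain-of-signal vs DMSO.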
# [8] = target: Retinoic acid receptor alpha (Homo sapiens) (UniProt P10276); experiment: ATG_RARa_TRANS: Attagene TRANS-FACTORIAL HepG2 Assay for human Retinoic Acid Receptor alpha (RARa) (AID 2283005; active = hit-call score of the fitted dose curve at least 0.9, where 1 is the maximum;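 for AC50: potency for increased reporter signal meaning RARa activation over DMSO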)
# Chain of Retinoic acid receptor alpha (Homo sapiens) (P10276 whole entry, looked up, the tested form may be a part): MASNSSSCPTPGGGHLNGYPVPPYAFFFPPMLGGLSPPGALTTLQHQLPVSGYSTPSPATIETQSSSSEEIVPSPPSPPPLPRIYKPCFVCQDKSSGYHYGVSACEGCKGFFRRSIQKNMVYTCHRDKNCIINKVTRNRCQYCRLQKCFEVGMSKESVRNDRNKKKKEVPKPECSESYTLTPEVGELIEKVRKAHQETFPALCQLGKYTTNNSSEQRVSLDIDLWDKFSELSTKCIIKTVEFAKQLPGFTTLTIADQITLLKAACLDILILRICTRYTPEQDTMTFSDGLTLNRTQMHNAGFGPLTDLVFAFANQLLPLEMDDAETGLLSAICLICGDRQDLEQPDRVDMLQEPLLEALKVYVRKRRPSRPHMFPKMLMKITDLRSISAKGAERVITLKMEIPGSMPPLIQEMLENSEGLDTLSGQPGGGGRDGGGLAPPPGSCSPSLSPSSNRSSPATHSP
# In short: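 HepG2 cells transiently transfected with multiple reporter units expressing chimeric RARα-GAL4 fusion, with GAL4-UAS-driven reporters. After 24 h compound exposure, reporter mRNA induction quantified by RT-PCR and capillary electrophoresis with fluorescent labeling; gain-of-signal fitted relative to DMSO control.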
# [9] = target: human Peroxisome Proliferator-activated Receptor delta (PPARd), PPARD (gene 5467) (UniProt Q03181); experiment: ATG_PPARd_TRANS: Attagene TRANS-FACTORIAL HepG2 Assay for human Peroxisome Proliferator-activated Receptor delta (PPARd) (AID 2283002; active = hit-call score of the fitted dose curve at least 0.9, where 1 is the maximum)
# Chain of human Peroxisome Proliferator-activated Receptor delta (PPARd), PPARD (gene 5467) (Q03181 whole entry, looked up, the tested form may be a part): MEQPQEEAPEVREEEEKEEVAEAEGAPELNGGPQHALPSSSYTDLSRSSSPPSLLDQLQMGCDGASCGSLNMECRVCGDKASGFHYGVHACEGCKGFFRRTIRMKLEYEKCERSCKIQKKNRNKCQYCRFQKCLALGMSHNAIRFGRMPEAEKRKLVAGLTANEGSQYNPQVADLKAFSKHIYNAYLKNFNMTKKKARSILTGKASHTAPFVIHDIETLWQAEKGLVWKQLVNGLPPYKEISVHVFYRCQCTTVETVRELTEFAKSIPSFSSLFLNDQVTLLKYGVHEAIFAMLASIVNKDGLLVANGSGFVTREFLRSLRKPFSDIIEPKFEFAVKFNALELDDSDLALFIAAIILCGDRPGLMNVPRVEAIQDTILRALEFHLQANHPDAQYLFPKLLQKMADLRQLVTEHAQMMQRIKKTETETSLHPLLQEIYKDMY
# In short: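 Multiplexed trans-activation format: HepG2 liver cells expressing exogenous NR-Gal4 chimeras and GAL4-UAS reporters were exposed for 24 h. Reporter mRNA was detected by RT-PCR with capillary electrophoresis fluorescence; activity fitted as gain of signal relative to DMSO.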
# [10] = target: human Retinoic Acid Receptor gamma (RARg), RARG (gene 5916) (UniProt P13631); experiment: ATG_RARg_TRANS: Attagene TRANS-FACTORIAL HepG2 Assay for human Retinoic Acid Receptor gamma (RARg) (AID 2283009; active = hit-call score of the fitted dose curve at least 0.9, where 1 is the maximum)
# Chain of human Retinoic Acid Receptor gamma (RARg), RARG (gene 5916) (P13631 whole entry, looked up, the tested form may be a part): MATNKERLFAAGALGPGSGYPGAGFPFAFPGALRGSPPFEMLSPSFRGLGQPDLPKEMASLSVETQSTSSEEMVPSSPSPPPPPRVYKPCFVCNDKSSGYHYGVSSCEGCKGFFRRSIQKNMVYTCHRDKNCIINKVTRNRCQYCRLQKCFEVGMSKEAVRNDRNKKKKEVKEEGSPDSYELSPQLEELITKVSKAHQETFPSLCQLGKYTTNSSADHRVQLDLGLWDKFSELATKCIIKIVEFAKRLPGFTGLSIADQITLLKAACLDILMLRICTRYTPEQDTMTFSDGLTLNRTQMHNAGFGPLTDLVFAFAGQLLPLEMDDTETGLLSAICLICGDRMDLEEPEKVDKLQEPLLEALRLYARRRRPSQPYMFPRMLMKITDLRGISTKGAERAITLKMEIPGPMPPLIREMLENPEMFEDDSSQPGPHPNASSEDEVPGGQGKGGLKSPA
# In short: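 Transactivation of exogenous RARg-Gal4 fusion measured as reporter transcript induction after 24 h in transfected HepG2 cells. RNA reverse-transcribed, amplified, fluorescently labeled and resolved by capillary electrophoresis; increase relative to DMSO.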
smiles,measurement,setting,value
CN(C)[C@@H]1C(=O)C(C(N)=O)=C(O)[C@@]2(O)C(=O)C3=C(O)c4c(O)cccc4[C@@](C)(O)[C@H]3[C@H](O)[C@@H]12,outcome,[1],inactive
same,AC50,[2],33 µM (active)
same,outcome,[2],inactive
same,outcome,[3],inactive
same,outcome,[4],inactive
same,AC50,[5],20 µM (active)
same,outcome,[5],inactive
same,outcome,[6],inactive
same,outcome,[7],inactive
CCC(=O)Nc1ccc(Cl)c(Cl)c1,outcome,[1],inactive
same,outcome,[2],inactive
same,outcome,[3],inactive
same,outcome,[4],inactive
same,outcome,[8],inactive
same,outcome,[5],inactive
same,outcome,[6],inactive
same,outcome,[7],inactive
Nc1c(Cl)cc([N+](=O)[O-])cc1Cl,outcome,[1],inactive
same,outcome,[2],inactive
same,outcome,[4],inactive
same,outcome,[8],inactive
same,outcome,[5],inactive
same,outcome,[6],inactive
same,outcome,[7],inactive
CCOP(=O)(OCC)Oc1cc(C)nc(C(C)C)n1,outcome,[1],inactive
same,outcome,[2],inactive
same,outcome,[9],inactive
same,outcome,[4],inactive
same,outcome,[5],inactive
same,outcome,[6],inactive
CCC(=NOC/C=C/Cl)C1=C(O)CC(C2CCOCC2)CC1=O (stereo not given),outcome,[1],inactive
same,outcome,[2],inactive
same,outcome,[4],inactive
same,outcome,[5],inactive
same,outcome,[6],inactive
same,outcome,[7],inactive
CCc1cccc(C)c1N(C(=O)CCl)C(C)COC (stereo not given),outcome,[1],inactive
same,outcome,[2],inactive
same,outcome,[4],inactive
same,outcome,[5],inactive
same,AC50,[6],13.5 µM (active)
same,outcome,[7],inactive
CCOP(=O)(SC(C)CC)N1CCSC1=O (stereo not given),outcome,[1],inactive
same,outcome,[2],inactive
same,outcome,[4],inactive
same,outcome,[8],inactive
same,outcome,[5],inactive
same,outcome,[6],inactive
same,outcome,[7],inactive
CCOP(=S)(OCC)Oc1cc(C)nc(C(C)C)n1,outcome,[1],inactive
same,outcome,[2],inactive
same,outcome,[4],inactive
same,outcome,[5],inactive
same,AC50,[6],50 µM (active)
same,outcome,[7],inactive
CCCCSP(=O)(SCCCC)SCCCC,outcome,[1],inactive
same,outcome,[2],inactive
same,outcome,[3],inactive
same,outcome,[4],inactive
same,AC50,[5],29.5 µM (active)
same,AC50,[6],30.5 µM (active)
same,outcome,[7],inactive
same,outcome,[10],inactive
CN1COCN(Cc2cnc(Cl)s2)C1=N[N+](=O)[O-],outcome,[1],inactive
same,outcome,[2],inactive
same,outcome,[3],inactive
same,outcome,[4],inactive
same,outcome,[5],inactive
same,outcome,[6],inactive
same,outcome,[10],inactive
CCOP(=S)(Oc1cnc(C(C)(C)C)nc1)OC(C)C (stereo not given),AC50,[1],36.8 µM (active)
same,AC50,[2],31.9 µM (active)
same,outcome,[4],inactive
same,outcome,[8],inactive
same,AC50,[5],33.3 µM (active)
same,outcome,[6],inactive
same,outcome,[7],inactive
same,outcome,[10],inactive
CC1(C(=O)Nc2ccc(O)c(Cl)c2Cl)CCCCC1,outcome,[1],inactive
same,outcome,[2],inactive
same,outcome,[9],inactive
same,outcome,[4],inactive
same,outcome,[5],inactive
same,AC50,[6],50 µM (active)
same,AC50,[7],9.83 µM (active)
CCCOc1nn(C(=O)NS(=O)(=O)c2ccccc2C(=O)OC)c(=O)n1C,AC50,[1],1.09 µM (active)
same,outcome,[2],inactive
same,outcome,[4],inactive
same,outcome,[5],inactive
same,outcome,[6],inactive
same,outcome,[7],inactive
same,outcome,[10],inactive
CCOC(=O)CC(SP(=O)(OC)OC)C(=O)OCC (stereo not given),outcome,[1],inactive
same,outcome,[2],inactive
same,outcome,[3],inactive
same,outcome,[4],inactive
same,outcome,[5],inactive
same,AC50,[6],28.7 µM (active)
same,outcome,[10],inactive
CC(COc1ccc(Oc2ccccc2)cc1)Oc1ccccn1 (stereo not given),outcome,[1],inactive
same,outcome,[2],inactive
same,outcome,[9],inactive
same,outcome,[4],inactive
same,outcome,[5],inactive
same,AC50,[6],14.5 µM (active)
same,outcome,[7],inactive
FC(F)C(F)(F)OCC(Cn1cncn1)c1ccc(Cl)cc1Cl (stereo not given),outcome,[1],inactive
same,AC50,[2],28.4 µM (active)
same,outcome,[4],inactive
same,AC50,[8],13.2 µM (active)
same,AC50,[5],20 µM (active)
same,outcome,[6],inactive
same,outcome,[7],inactive
same,outcome,[10],inactive
S=C1NCCN1,outcome,[1],inactive
same,outcome,[2],inactive
same,outcome,[4],inactive
same,outcome,[5],inactive
same,outcome,[6],inactive
same,outcome,[7],inactive
COP(=O)(OC)SCn1c(=O)oc2cc(Cl)cnc21,outcome,[1],inactive
same,AC50,[2],36.9 µM (active)
same,outcome,[3],inactive
same,outcome,[4],inactive
same,outcome,[5],inactive
same,AC50,[6],14.7 µM (active)
same,outcome,[7],inactive
CCCSP(=O)(OCC)SCCC,outcome,[1],inactive
same,outcome,[2],inactive
same,outcome,[4],inactive
same,outcome,[8],inactive
same,outcome,[5],inactive
same,outcome,[6],inactive
same,outcome,[7],inactive
same,outcome,[10],inactive
